Calls of active or inactive are those of the source.

For assay [1], the system named is PRMT1 (protein arginine N-methyltransferase 1). Briefly: PRMT1 binders on small-molecule microarrays, primary screen, biochemical, small-molecule microarray, 635 nm fluorescence (AID 1088).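 Further: binding of Prmt1 protein to compounds spotted on small-molecule microarray slides.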 Particulars: small-molecule microarray binding, higher = more signal.
The nature of assay [2]: yeast growth modulation, basal conditions, primary screen, YJM789 clinical isolate, OD600, 24 h (AID 1089).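 Further: growth of clinical yeast isolate S. cerevisiae YJM 789 seeded 1000 cells per well; test concentration not given here.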 The conditions noted are these: S. cerevisiae YJM789 growth, higher = more signal, called active from +8 up or from −8 down.
Assay [3] can be described thus: fission yeast growth modulation, primary screen, strain 972, OD600, 24 h, no modulator (AID 1090).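 Further: basal condition with compound alone and no growth modifier present; test concentration not given here.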 Particulars: S. pombe 972 growth, higher = more signal, called active from +8 up or from −8 down.
Assay [4] is described as follows: S. cerevisiae growth modulation with rapamycin, primary screen, strain BY4716, OD600, 96 h (AID 1091). Further: test concentration not given here. The conditions noted are these: higher = more signal, called active from +8 up or from −8 down.
Assay [5] addresses Torsin-1A-interacting protein 2 (Homo sapiens) (UniProt Q8NFQ8). Briefly: LULL1 binders on small-molecule microarray, primary screen, cell lysate, human LULL1 lysate, 635/667 nm fluorescence (AID 1092).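 Further: probe is lysate of COS7 cells overexpressing human LULL1; score merges per-feature 667 nm fluorescence with signal-to-noise.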 The conditions noted are these: hLULL1 lysate binding, 635 nm fluorescence, higher = more signal.
Assay [6] can be described thus: E. coli growth modulation, two-sided OD650, primary screen, E. coli filamentation project, strain DRC41, 24 h (AID 1093).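 Further: MC1000 strain lacking acrAB efflux and sulA so SOS filamentation is blocked; test concentration not given here.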 Particulars: OD650, 24 h, higher = more signal, called active from +8 up or from −8 down.
Assay [7] is described as follows: small-molecule microarray binders of probe aLefty2, primary screen, biochemical, biotinylated probe, 635/667 nm fluorescence (AID 1094).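 Further: score merges spot fluorescence near 667 nm with spot signal-to-noise ratio.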 Particulars: higher = more signal.
The test system of assay [8] is Noggin (protein binding on small-molecule microarray). Briefly: Noggin binders on small-molecule microarray, primary screen, biochemical, 635/667 nm fluorescence (AID 1095).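 Further: score merges 667 nm feature fluorescence with signal to noise over triplicate slides.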 Particulars: 635 nm fluorescence, higher = more signal.
The target of assay [9] is Neurogenic locus notch homolog protein 3 (Homo sapiens) (UniProt Q9UM47). The assay can be described thus: NOTCH3 binders on small-molecule microarray, primary screen, biochemical, 635/667 nm fluorescence (AID 1096). The conditions noted are these: NOTCH3 binding, 635 nm fluorescence, higher = more signal.
Sequence of Neurogenic locus notch homolog protein 3 (Homo sapiens) (Q9UM47 whole entry, looked up): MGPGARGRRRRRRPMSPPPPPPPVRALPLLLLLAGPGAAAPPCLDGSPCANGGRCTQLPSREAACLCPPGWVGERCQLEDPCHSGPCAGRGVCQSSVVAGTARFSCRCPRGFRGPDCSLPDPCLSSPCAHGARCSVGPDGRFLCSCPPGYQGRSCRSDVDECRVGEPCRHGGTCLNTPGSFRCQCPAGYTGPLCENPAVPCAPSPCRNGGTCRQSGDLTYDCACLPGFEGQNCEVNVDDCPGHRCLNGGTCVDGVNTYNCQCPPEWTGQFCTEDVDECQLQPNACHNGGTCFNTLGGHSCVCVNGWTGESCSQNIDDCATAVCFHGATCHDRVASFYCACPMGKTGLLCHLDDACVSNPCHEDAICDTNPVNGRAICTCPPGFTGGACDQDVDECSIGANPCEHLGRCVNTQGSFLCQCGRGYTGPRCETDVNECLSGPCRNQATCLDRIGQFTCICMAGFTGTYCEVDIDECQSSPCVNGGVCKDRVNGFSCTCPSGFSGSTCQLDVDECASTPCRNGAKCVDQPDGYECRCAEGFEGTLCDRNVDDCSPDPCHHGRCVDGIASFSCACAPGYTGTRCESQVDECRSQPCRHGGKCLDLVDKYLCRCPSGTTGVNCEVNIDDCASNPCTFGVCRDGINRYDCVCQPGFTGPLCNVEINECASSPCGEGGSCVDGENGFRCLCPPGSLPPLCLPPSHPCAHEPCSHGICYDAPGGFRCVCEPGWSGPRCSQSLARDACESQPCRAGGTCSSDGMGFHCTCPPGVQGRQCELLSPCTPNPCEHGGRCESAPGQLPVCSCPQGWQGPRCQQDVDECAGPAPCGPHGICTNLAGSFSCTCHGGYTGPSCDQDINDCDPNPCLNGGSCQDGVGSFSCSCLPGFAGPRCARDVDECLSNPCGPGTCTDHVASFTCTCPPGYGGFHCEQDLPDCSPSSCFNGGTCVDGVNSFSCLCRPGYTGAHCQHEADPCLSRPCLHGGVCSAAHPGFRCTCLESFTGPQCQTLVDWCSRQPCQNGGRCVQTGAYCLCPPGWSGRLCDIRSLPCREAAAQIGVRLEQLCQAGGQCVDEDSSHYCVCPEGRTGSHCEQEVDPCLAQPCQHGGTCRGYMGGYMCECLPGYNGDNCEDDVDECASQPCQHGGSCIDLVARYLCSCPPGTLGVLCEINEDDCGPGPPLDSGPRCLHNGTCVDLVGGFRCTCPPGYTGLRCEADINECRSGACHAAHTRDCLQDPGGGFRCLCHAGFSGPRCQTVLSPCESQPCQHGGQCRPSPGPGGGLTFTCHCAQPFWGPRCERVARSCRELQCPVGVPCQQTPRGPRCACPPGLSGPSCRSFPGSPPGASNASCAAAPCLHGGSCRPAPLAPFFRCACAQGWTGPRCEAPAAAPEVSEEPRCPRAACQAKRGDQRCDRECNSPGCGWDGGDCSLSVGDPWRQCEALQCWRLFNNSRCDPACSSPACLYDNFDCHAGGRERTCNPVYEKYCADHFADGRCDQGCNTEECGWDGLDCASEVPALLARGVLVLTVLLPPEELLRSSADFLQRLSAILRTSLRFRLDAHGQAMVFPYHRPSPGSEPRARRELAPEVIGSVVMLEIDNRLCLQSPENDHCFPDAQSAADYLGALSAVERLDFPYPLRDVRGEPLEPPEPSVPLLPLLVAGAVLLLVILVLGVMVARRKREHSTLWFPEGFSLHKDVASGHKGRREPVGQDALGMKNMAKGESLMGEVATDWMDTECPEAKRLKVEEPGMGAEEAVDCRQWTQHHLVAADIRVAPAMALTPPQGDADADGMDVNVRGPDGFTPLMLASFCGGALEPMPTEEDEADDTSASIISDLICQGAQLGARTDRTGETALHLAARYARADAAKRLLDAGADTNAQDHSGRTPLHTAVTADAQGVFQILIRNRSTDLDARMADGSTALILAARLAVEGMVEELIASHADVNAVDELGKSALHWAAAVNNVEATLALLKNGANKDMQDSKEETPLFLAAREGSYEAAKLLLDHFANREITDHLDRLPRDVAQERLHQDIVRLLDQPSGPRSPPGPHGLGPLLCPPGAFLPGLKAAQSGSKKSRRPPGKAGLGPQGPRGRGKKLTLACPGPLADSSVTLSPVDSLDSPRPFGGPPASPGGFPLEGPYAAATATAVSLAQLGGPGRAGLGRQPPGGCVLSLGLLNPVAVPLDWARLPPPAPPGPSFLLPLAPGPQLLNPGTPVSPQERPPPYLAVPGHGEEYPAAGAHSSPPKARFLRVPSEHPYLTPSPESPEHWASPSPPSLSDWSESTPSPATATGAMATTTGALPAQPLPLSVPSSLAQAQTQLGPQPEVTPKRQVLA
Assay [10] in a line: small-molecule microarray binders of probe aEGFR, primary screen, biochemical, biotinylated probe, 635/667 nm fluorescence (AID 1097).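 Further: probe is a biotinylated anti-EGFR antibody binding compounds printed on slides; score combines fluorescence near 667 nm and signal to noise of each spot.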 The conditions noted are these: higher = more signal.
Assay [11] relates to Plasmodium falciparum Sir2 (PF13_0152, Sir2A). Briefly: pfSir2 binders on small-molecule microarrays, primary screen, biochemical, small-molecule microarray, 635 nm fluorescence (AID 1098).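 Further: score merges spot fluorescence intensity with its signal-to-noise ratio.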 The conditions noted are these: small-molecule microarray binding, fluorescence 635 nm; higher = more signal.
Assay [12] in a line: small-molecule microarray binders of probe aDKK1, primary screen, biochemical, biotinylated probe, 635/667 nm fluorescence (AID 1099).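 Further: score merges 667nm spot fluorescence with signal to noise across triplicate slides; reference of the scale not given here.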 Particulars: higher = more signal.
Assay [13] can be described thus: small-molecule microarray binders of probe aCHRDL2, primary screen, biochemical, biotinylated probe, 635/667 nm fluorescence (AID 1100). Particulars: higher = more signal.
The nature of assay [14]: splicing luciferase reporter signal modulators, primary screen, spliceosome inhibition project, cell-based, HEK293, splice +/- reporter (AID 1101).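 Further: HEK293 cells carrying a splicing-competent luciferase reporter gene; test concentration not given here.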 The conditions noted are these: luminescence, 24 h, higher = more signal, called active from +8 up or from −8 down. For orientation: In a reporter assay the amount or activity of a reporter protein is the signal.
Assay [15] concerns the target Fibroblast growth factor 10 (Homo sapiens) (UniProt O15520). Briefly: FGF10 binders on small-molecule microarrays, primary screen, biochemical, small-molecule microarray, 635 nm fluorescence (AID 1102). The conditions noted are these: FGF10 binding, fluorescence 635 nm, higher = more signal.
Assay [16] has as its system glycogen synthase kinase-3 (GSK3A per assay name; protocol says GSK3B). The assay can be described thus: GSK3 binders on small-molecule microarrays, primary screen, biochemical, small-molecule microarray, 635 nm fluorescence, GSK3A (AID 1103). Further: the record names both GSK3A and GSK3B. The conditions noted are these: small-molecule microarray binding, fluorescence 635 nm; higher = more signal.
For assay [17], the target named is Epidermal growth factor receptor (Homo sapiens) (UniProt P00533). The assay can be described thus: EGFR binders on small-molecule microarrays, primary screen, biochemical, small-molecule microarray, 635 nm fluorescence (AID 1104).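 Further: score merges 667 nm emission intensity with spot signal to noise over triplicate slides.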 The conditions noted are these: EGFR binding, higher = more signal.
Sequence of Epidermal growth factor receptor (Homo sapiens) (P00533 whole entry, looked up): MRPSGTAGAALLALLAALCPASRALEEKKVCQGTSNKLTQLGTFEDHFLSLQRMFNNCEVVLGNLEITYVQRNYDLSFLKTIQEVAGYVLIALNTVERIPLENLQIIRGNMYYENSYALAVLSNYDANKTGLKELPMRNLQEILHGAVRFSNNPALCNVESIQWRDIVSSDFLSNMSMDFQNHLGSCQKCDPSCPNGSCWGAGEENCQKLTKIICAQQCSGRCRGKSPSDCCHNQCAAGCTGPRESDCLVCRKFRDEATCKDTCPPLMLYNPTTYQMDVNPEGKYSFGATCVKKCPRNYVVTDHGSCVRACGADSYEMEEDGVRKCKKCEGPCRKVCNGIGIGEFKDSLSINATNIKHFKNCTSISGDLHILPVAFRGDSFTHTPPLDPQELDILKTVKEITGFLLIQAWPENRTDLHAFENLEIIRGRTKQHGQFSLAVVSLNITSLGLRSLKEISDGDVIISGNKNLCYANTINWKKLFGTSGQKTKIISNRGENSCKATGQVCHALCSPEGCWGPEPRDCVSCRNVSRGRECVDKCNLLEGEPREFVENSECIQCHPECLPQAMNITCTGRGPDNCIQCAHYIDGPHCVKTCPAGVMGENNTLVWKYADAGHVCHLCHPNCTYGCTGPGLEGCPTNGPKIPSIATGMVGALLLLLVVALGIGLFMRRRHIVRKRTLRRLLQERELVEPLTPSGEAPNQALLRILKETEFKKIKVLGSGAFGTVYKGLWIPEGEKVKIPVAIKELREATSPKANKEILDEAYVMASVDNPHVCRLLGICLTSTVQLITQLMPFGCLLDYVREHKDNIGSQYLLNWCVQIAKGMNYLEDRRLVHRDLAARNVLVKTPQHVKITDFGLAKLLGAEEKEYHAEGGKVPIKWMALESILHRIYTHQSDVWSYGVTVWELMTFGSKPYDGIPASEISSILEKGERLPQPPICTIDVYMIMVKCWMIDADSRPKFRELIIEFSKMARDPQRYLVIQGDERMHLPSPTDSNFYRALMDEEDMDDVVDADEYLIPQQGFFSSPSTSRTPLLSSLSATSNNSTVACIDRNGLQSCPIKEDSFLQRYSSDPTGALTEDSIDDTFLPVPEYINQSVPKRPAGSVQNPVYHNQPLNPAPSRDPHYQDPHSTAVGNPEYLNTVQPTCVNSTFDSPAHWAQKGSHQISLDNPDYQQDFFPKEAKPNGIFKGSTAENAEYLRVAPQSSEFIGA
Assay [18] addresses Follistatin-related protein 3 (Homo sapiens) (UniProt O95633). The assay can be described thus: FSTL3 binders on small-molecule microarrays, primary screen, biochemical, small-molecule microarray, 635 nm fluorescence (AID 1105).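 Further: score merges emission near 667 nm and signal to noise per printed spot across three slides.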 The conditions noted are these: FSTL3 binding, higher = more signal.
For assay [19], the target named is Dickkopf-related protein 1 (Homo sapiens) (UniProt O94907). Briefly: DKK1 binders on small-molecule microarrays, primary screen, biochemical, small-molecule microarray, 635 nm fluorescence scan (AID 1106).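 Further: score merges emission near 667 nm with signal to noise over three replicate slides.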 Particulars: DKK1 binding, higher = more signal.
Sequence of Dickkopf-related protein 1 (Homo sapiens) (O94907 whole entry, looked up): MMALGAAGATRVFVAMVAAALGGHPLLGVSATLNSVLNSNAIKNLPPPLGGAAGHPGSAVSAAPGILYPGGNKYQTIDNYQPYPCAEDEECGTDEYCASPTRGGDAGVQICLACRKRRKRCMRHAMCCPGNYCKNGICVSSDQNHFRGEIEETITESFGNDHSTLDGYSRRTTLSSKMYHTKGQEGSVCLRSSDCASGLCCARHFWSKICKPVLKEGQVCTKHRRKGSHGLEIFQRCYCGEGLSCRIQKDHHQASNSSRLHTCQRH
The subject of assay [20] is Inhibin beta A chain (activin A). Briefly: INHBA (activin A) binders on microarrays, primary screen, biochemical, small-molecule microarray, 635 nm fluorescence scan (AID 1107).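 Further: mouse activin A protein probed at 4.33 µg/mL on printed slides; score merges bound-protein fluorescence near 667 nm with spot signal-to-noise.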 The conditions noted are these: small-molecule microarray binding, higher = more signal.

Sequence of Torsin-1A-interacting protein 2 (Homo sapiens) (Q8NFQ8 whole entry, looked up): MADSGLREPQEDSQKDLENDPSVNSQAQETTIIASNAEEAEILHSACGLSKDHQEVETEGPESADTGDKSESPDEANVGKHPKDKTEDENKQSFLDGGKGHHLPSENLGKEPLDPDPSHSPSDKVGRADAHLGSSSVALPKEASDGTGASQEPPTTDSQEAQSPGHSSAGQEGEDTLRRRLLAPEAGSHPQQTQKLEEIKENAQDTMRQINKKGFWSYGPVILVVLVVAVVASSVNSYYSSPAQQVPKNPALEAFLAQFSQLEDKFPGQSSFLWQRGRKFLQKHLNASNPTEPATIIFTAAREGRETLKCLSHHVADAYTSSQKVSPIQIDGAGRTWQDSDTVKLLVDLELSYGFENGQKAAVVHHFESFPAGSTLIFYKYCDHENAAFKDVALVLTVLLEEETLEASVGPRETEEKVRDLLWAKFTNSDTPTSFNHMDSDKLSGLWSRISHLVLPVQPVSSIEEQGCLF
Sequence of Follistatin-related protein 3 (Homo sapiens) (O95633 whole entry, looked up): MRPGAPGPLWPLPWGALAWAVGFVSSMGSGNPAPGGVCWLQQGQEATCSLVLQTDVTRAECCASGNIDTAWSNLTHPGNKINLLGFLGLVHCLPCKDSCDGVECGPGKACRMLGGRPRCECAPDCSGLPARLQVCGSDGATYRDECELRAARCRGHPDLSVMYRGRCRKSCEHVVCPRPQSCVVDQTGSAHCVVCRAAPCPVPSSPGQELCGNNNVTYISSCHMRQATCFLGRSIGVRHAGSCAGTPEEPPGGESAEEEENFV
Sequence of Fibroblast growth factor 10 (Homo sapiens) (O15520 whole entry, looked up): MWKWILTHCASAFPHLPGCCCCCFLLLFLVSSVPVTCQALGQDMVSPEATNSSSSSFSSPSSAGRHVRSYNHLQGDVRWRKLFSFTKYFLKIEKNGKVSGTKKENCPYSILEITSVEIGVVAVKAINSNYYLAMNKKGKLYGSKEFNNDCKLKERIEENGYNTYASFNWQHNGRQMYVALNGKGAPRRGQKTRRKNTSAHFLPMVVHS

For `O=C1C2C=CC(C(O)c3cccc4ccccc34)N(n3cnnc3)C2C(=O)N1Cc1ccccc1` (stereo not given), the composite z-score in assay [1] is -0.117; in assay [5], 0.846; in assay [7], 0.93; in [8], 0.56; in assay [9], 0.467; in assay [10], 0.804. The composite z-score is 0.161 in [11]; 1.72 in assay [12]; 0.8 in assay [13]; 0.975 in assay [15]; -0.181 in assay [16]; 0.402 in assay [17]. For the same compound, the composite z-score in assay [18] is 0.529; in assay [19], -0.13; in [20] it was 0.668. Besides, the z-score in assay [2] is -26.6 (active); in assay [3] it was -16.1 (active); in assay [4], -0.0039 (inactive); in [6] it was -1.18 (inactive); in assay [14] it was 0.228 (inactive).
As to `Cc1ccc(N2C(=O)c3ccccc3[C@@H](C(=O)NC(C)C)[C@@H]2c2ccc(CO)cc2)nc1`, the composite z-score was 0.528 in assay [1]; 3.07 in [5]; -0.0336 in assay [7]; -0.0751 in assay [8]; -0.528 in assay [9]; -0.115 in assay [10]. Further, the composite z-score was 1.87 in assay [11]; 0.167 in assay [12]; 0.61 in assay [13]; 0.121 in [15]; -0.0399 in assay [16]; -0.416 in assay [17]. Moreover, the composite z-score is -0.64 in [18], -0.32 in assay [19] and 0.726 in assay [20]. For the same compound, the z-score is -1.14 (inactive) in assay [2]; -0.958 (inactive) in [3]; -1.62 (inactive) in assay [4]; -0.113 (inactive) in [6]; 0.245 (inactive) in assay [14].
As for `O=C1C2C=CC(C(O)c3ccc(B(O)O)cc3)N(Nc3ccc([N+](=O)[O-])cc3)C2C(=O)N1c1ccccc1` (stereo not given), the composite z-score was 1.26 in assay [1]; 2.54 in assay [5]; 0.143 in assay [7]; 0.288 in assay [8]; 1.03 in [9]; 0.105 in assay [10]. Moreover, the composite z-score in assay [11] is 0.76; in assay [12], 0.627; in assay [13] it was 0.642; in assay [15], 1.11; in [16] it was 1.19; in assay [17], 0.415. The composite z-score was 0.998 in assay [18], -0.0757 in [19] and 0.0102 in assay [20]. Further, the z-score in [2] is -26.5 (active); in assay [3] it was -16.1 (active); in assay [4], 0.847 (inactive); in assay [6], -0.465 (inactive); in assay [14], 0.98 (inactive).
For the compound `CO[C@H]1O[C@H](CO)[C@@H](OC(=O)Nc2ccc3c(c2)OCO3)[C@H](OC(=O)Nc2ccc3c(c2)OCO3)[C@H]1OC(=O)Nc1ccc2c(c1)OCO2`, the composite z-score in assay [1] was 1.54; in [5] it was 3.5; in assay [7], 0.151; in [8], 0.816; in assay [9], 1.03; in assay [10] it was -0.0455. Besides, the composite z-score in assay [11] was 1.49; in assay [12] it was -0.0124; in assay [13] it was 0.392; in assay [15], 1.24; in assay [16] it was 1.33; in assay [17] it was 0.258. The composite z-score was 0.878 in [18], 0.101 in assay [19] and 1.14 in assay [20]. In addition, the z-score in assay [2] is 1.68 (inactive); in assay [3], 0.861 (inactive); in [4], 3.19 (inactive); in assay [6] it was 0.922 (inactive); in assay [14] it was -0.295 (inactive).
Turning to `[N-]=[N+]=NCc1ccccc1C[C@]1(C(=O)NCCN2CCOCC2)N=C(c2ccc(OCCCO)cc2)O[C@H]1c1ccccc1CN=[N+]=[N-]`, the composite z-score in assay [1] is 1.53; in assay [5] it was -3.05; in [7], 0.111; in [8] it was 1.16; in assay [9] it was 1.08; in assay [10], 0.0278. Further, the composite z-score worked out at 1.5 in assay [11]; 0.304 in assay [12]; 0.71 in assay [13]; 1.48 in assay [15]; 1.32 in assay [16]; 0.357 in assay [17]. Further, the figures for the composite z-score in assay [18], in assay [19] and in assay [20] were 0.535, 0.16 and 0.928, respectively. For the same compound, the z-score was -2.57 (inactive) in assay [2]; -0.847 (inactive) in assay [3]; -0.802 (inactive) in [4]; 1.2 (inactive) in assay [6]; -1.27 (inactive) in assay [14].

Values taken from PubChem BioAssay.
